Experimental findings from ChEMBL document CHEMBL1157539, “Thousands of chemical starting points for antimalarial lead identification” (Nature, 2010) are described below.

The structures appear in SMILES notation.

Common to all, as to format: functional
Test [1] deals with Plasmodium falciparum. The test can be described thus: GSK_TCMDC: Inhibition of Plasmodium falciparum 3D7 in whole red blood cells, using parasite LDH activity as an index of growth. Test compounds present at 2uM.
Test [2] has as its system Plasmodium falciparum. The test can be described thus: GSK_TCMDC: Inhibition of Plasmodium falciparum Dd2 in whole red blood cells, using parasite LDH activity as an index of growth. Test compounds present at 2uM.
Test [3] relates to HepG2. The test can be described thus: GSK_TCMDC: Percent inhibition of human HepG2 cell line. Test compounds present at 10uM.

By Inhibition is commonly meant the change of the read-out against control, counted positive when it falls. A high value points to a response far below the control. In the case of `Cl.Nc1c2c(nc3ccc(NC(=O)c4ccc([N+](=O)[O-])cc4)cc13)CCCC2`, the Inhibition is reported as 100% in test [1], 72% in test [2] and 19% in test [3].
For `COc1cc2nc(NCCN3CCOCC3)n3nc(-c4ccccc4)nc3c2cc1OC`, the Inhibition in test [1] was 96%; in test [2], 98%; in test [3], 15%.
For `c1ccc(Oc2ccc(Nc3nc(NCCc4c[nH]cn4)nc(NC4CCCC4)n3)cc2)cc1` the same measures were 97%, 23% and 0%.
Consider `CCCCCCCCCCNCC(O)c1ccc(O)c(C(=O)OC)c1` (stereo unspecified), for which the Inhibition stood at 97% in test [1], 97% in test [2] and 3% in test [3].
On to `O=C(NCCNc1ccnc(Nc2ccc(F)cc2)n1)c1cc2ccccc2s1`, for which the Inhibition in test [1] worked out at 99%; in test [2], 34%; in test [3], 0%.
Turning to `O=C(Nc1ccnc(-c2cccnc2)n1)c1cc(C(F)(F)F)cc(C(F)(F)F)c1`, the Inhibition was found to be 95% in test [1], 12% in test [2] and 22% in test [3].
The matching figures for `COc1ccc2ncc(Cl)c(N3CCC(CCNCc4ccc5c(n4)NC(=O)CS5)CC3)c2c1.Cl`: 89%, 82% and 33%.
With `CC(C)CCN1CCCN(Cc2cccc(NC(=O)c3ccc(-c4ccccc4)cc3)c2)CC1.O=C(O)C(F)(F)F`, the Inhibition in test [1] is given as 92%; in test [2], 21%; in test [3], 27%.
The matching figures for `Cc1cc(C2CCN(CCCCNC(=O)c3ccc(-c4ccc(C(F)(F)F)cc4)cc3)CC2)c(C)cc1OCCO`: 99%, 3% and 31%.
For `Cn1nc(C(F)(F)F)c(-c2ccc(F)cc2)c1NC(=O)Nc1ccc(F)cc1` the same measures were 100%, 99% and 5%.
Regarding `COc1c(C=NNc2nc(=Nc3ccccc3)[nH]c(=Nc3ccccc3)[nH]2)ccc(Br)c1O`, the Inhibition in test [1] was 98%; in test [2], 37%; in test [3] it was 63%.
For `O=C(NCCc1ccccc1)N(Cc1ccccc1-c1ccc(CNCCc2ccccc2)cc1)C1CCN(Cc2ccccc2)CC1.O=C(O)C(F)(F)F` the same measures were 97%, 91% and 99%.
The matching figures for `NC1=NC(c2ccccc2)(c2ccccc2)C(=O)N1Cc1ccc(-c2ccncc2)cc1.O=CO`: 96%, 74% and 20%.
For `CN1CCN(c2nc(NCCNc3ccc([N+](=O)[O-])cc3)c3ccccc3n2)CC1` the same measures were 90%, 25% and 37%.
Regarding `Oc1cccc2ccc(Nc3ccccn3)nc12`, the Inhibition is reported as 99% in test [1], 93% in test [2] and 72% in test [3].
The matching figures for `Cc1ccccc1C1CCN(C2CCC(NC(=O)/C=C/c3cc(F)ccc3F)CC2)CC1` (stereo unspecified): 85%, 36% and 47%.
Take `Br.Oc1ccccc1CCNC1CCc2ccccc2C1` (stereo unspecified): the Inhibition in test [1] was determined as 96%; in test [2] it was 95%; in test [3] it was 0%.
The matching figures for `CCCC(CNCc1cccc(SC(F)(F)F)c1)CNc1cc(=O)c2ccccc2[nH]1` (stereo unspecified): 100%, 87% and 5%.
The matching figures for `CCc1ccc(-c2nc3cc(NC(=O)c4ccc([N+](=O)[O-])o4)ccc3o2)cc1`: 97%, 80% and 4%.
For `Cl.NC(=O)c1cccc(Nc2nccc(Nc3ccc(Oc4ccc5ccccc5c4)cc3)n2)c1` the same measures were 96%, 31% and 15%.
Turning to `O=C(Cc1cccc(O)c1)Nc1ccc(-c2cccc(-c3nc4cc(C(F)(F)F)ccc4[nH]3)c2)cc1`, the figures for the Inhibition in test [1], in test [2] and in test [3] were 86%, 1% and 14%, respectively.
The matching figures for `CN(C)c1nc(NCc2ccccc2)nc(N/N=C/c2cc([N+](=O)[O-])ccc2O)n1`: 100%, 90% and 48%.
Consider `COc1ccc(C)c(Nc2ccnc(Nc3cccc(-c4nc5ccccc5[nH]4)c3)n2)c1.Cl`, for which the Inhibition in test [1] was 98%; in test [2], 35%; in test [3], 27%.
Take `C[C@@H](Oc1cc(-n2cnc3cc(SCCN4CCN(C)CC4)ccc32)sc1C(N)=O)c1ccccc1Cl`: the Inhibition in test [1] is listed as 90%; in test [2], 65%; in test [3] it was 46%.
The matching figures for `CC(C)c1sc(N2CCN(C)CC2)nc1C(=O)NCCc1ccc(Cl)c(Cl)c1.O=C(O)C(F)(F)F`: 98%, 79% and 10%.
With `C[C@@H]1CC[C@H](NC(=O)[C@H](CC2CCCC2)NC(=O)N2CCNCC2)C(=O)CN1S(=O)(=O)c1ccccn1.O=C(O)C(F)(F)F`, the Inhibition is 84% in test [1], 19% in test [2] and 5% in test [3].
Take `O=C(Nc1ccc(-c2nc3ccccc3[nH]2)cc1)c1cnc(Cl)c(Cl)c1`: the Inhibition in test [1] was determined as 100%; in test [2], 95%; in test [3] it was 11%.
Take `Cc1cccn2c(=O)c3cc(C(=O)NCCc4ccccc4)c(=N)n(CCCOC(C)C)c3nc12`: the Inhibition in test [1] amounted to 100%; in test [2] it was 40%; in test [3], 19%.
Consider `CN1CCC(N2CCN(Cc3ccc(-c4ccc(-c5nc6ccccc6[nH]5)s4)cc3)CC2)CC1.O=C(O)C(F)(F)F`, for which the Inhibition is given as 100% in test [1], 100% in test [2] and 62% in test [3].
Turning to `COc1cc(CCCOc2c(N)nc(N)nc2N)cc(OC)c1OC`, the results for the Inhibition in test [1], in test [2] and in test [3] were 88%, 0% and 8%, respectively.
For `O=C(NCC(NCCCNc1cc(=O)c2ccccc2[nH]1)c1cc(Br)cc(Br)c1)C1=CCCC1` (stereo unspecified), the figures for the Inhibition in test [1], in test [2] and in test [3] were 96%, 48% and 0%, respectively.
For `CCCOc1ccc(N2C(N)=NC(N)=NC2(C)C)cc1.Cl` the same measures were 97%, 2% and 1%.
For `CC(C)(C)C(=O)N1CCN(c2ccc([N+](=O)[O-])c(NC3CC3)c2)CC1` the same measures were 95%, 97% and 8%.
The matching figures for `CC(C)COc1ccc(Cl)cc1Cc1ccc(-c2nc3ccc(C(F)(F)F)cc3[nH]2)o1`: 97%, 51% and 14%.
Regarding `COc1cc(NCC(C)CNCc2cn(Cc3ccccc3)c3ccccc23)nc2ccccc12` (stereo unspecified), the Inhibition in test [1] was found to be 90%; in test [2], 55%; in test [3], 21%.
The matching figures for `O=C(Cc1cccs1)NCC(c1ccccc1Cl)c1c[nH]c2ccccc12` (stereo unspecified): 91%, 56% and 12%.
The matching figures for `CCNc1cc(C(=O)N[C@@H](Cc2ccccc2)[C@H](O)CNC(C)C)cc(N2CC(c3ccccc3)CCS2(=O)=O)c1` (stereo partly specified): 98%, 99% and 0%.
For `COc1ccc(Cn2c(Nc3cccc(C(F)(F)F)c3)nc3cc(C(=O)NCCN4CCCC4)ccc32)cc1Cl` the same measures were 97%, 54% and 11%.
Take `CN(C)c1ccc(NC2=NC(N)=NC(C)(C)N2)cc1`: the values for the Inhibition in test [1], in test [2] and in test [3] were 95%, 5% and 0%, respectively.
For `Nc1nc(N)c2c(ccc3c2ccn3CCCCO)n1` the same measures were 93%, 49% and 61%.
For `CN(C)CCNCc1ncsc1-c1ccc2c(Nc3ccc(F)cc3Cl)ccnc2c1` the same measures were 100%, 95% and 0%.
The matching figures for `Cc1c(-c2cccc(C(C)(C)NC3CCN(Cc4ccccc4)CC3)c2)cnc(N)c1C.Cl`: 100%, 39% and 14%.
As for `Cc1cc(N[C@@H](CC(C)C)C(=O)NCc2cccc(F)c2)nc(NCCc2ccc(F)cc2)n1.O=C(O)C(F)(F)F`, the Inhibition came out at 90% in test [1], 6% in test [2] and 0% in test [3].
For `COC(=O)c1cccc(CNCc2cccc(-c3ccc(-c4nc5cccc(C)c5[nH]4)cc3)c2)c1.O=C(O)C(F)(F)F` the same measures were 100%, 52% and 3%.
For `CCCCCN1CCCN(Cc2cccc(NC(=O)c3ccc(Cl)c(Cl)c3)c2)CC1.O=C(O)C(F)(F)F` the same measures were 89%, 28% and 30%.
For `CC(=O)c1ccc(NC(=O)NNC(=O)c2ccc(CCN3CCC(c4nc(COCC(F)(F)F)c(-c5ccc(F)cc5)o4)CC3)cc2)cc1` the same measures were 96%, 27% and 17%.
For `c1cncc(Oc2ccc(Nc3ccnc4cc(-c5cccc(CN6CCCCC6)c5)ccc34)cc2)c1`, the Inhibition in test [1] was 100%; in test [2], 100%; in test [3], 33%.
With `Clc1ccc2c(NN=Cc3cccs3)ccnc2c1`, the Inhibition in test [1] is reported as 100%; in test [2], 96%; in test [3], 0%.
The matching figures for `CN1CCc2cc(I)c(O)cc2C1Cc1ccccc1Cl.Cl` (stereo unspecified): 98%, 96% and 0%.
The matching figures for `Cc1cccc2nc(-c3ccc(-c4ccc(CN5CCN(CCO)CC5)cc4)cc3)[nH]c12.O=C(O)C(F)(F)F`: 100%, 97% and 20%.
For `CN(Cc1ccc(NC(=O)NC2CCN(C(=O)/C=C/c3ccc(Cl)c(Cl)c3)CC2)cc1)C1CCOCC1` the same measures were 96%, 14% and 9%.
On to `O=C(Nc1ccc(-c2ccc(-c3nc4cc(C(F)(F)F)ccc4[nH]3)s2)cc1)c1ccoc1`, for which the Inhibition is recorded as 94% in test [1], 54% in test [2] and 9% in test [3].
For `Cc1noc(C)c1C(=O)N1CCCC(c2[nH]c3c(C)cccc3c2-c2ccncc2)C1.Cl` (stereo unspecified) the same measures were 100%, 100% and 16%.
For `N=C(NCCCCCCNC(=N)NC(=N)c1ccc(Cl)cc1)NC(=N)c1ccc(Cl)cc1` the same measures were 98%, 99% and 10%.
Regarding `CC1CN(Cc2cccc(F)c2)CCN1c1ccc(NC(=O)c2ccc(F)cc2)cc1.O=C(O)C(F)(F)F` (stereo unspecified), the Inhibition in test [1] was determined as 96%; in test [2], 92%; in test [3], 0%.
The matching figures for `Cc1nc(-c2ccc(-c3ccc(C(=O)Nc4ccc(I)c(OCC5CCCN5C)c4)cc3)c(C)c2)no1.Cl` (stereo unspecified): 97%, 39% and 100%.
As for `CCCN(CC1CC1)c1ncc(-c2cccc(CNCc3ccccc3O)c2)cn1`, the Inhibition in test [1] turned out to be 97%; in test [2], 98%; in test [3], 15%.
For `O=C(Nc1ccc2oc(-c3ccc(Cl)cc3Cl)nc2c1)c1ccc([N+](=O)[O-])o1` the same measures were 95%, 78% and 39%.
For `O=C1C(=Cc2cc(Cc3ccccc3)ccc2O)SC(=S)N1Cc1ccccc1` the same measures were 98%, 53% and 16%.
The matching figures for `Cc1ccc(-c2nnc3c4ccccc4c(C)nn23)cc1S(=O)(=O)N1CCN(CCO)CC1`: 85%, 62% and 16%.
For the molecule `N=C(N)Nc1nc(-c2cccc(NC(=O)NCc3ccc(OC(F)(F)F)cc3)c2)cs1`, the Inhibition was determined as 100% in test [1], 26% in test [2] and 0% in test [3].
The matching figures for `O=C(NCCCCN1CCC(c2ccc(C(F)(F)F)cc2C(F)(F)F)CC1)c1ccc(NC(=O)c2ccc(Cl)cc2)cc1`: 99%, 59% and 4%.
